CtBP-E1A blk = inhibitors of CtBP/E1A interaction. AlphaScreen GST-E1A/His-CtBP binding, 1536-well; stronger effect = lower value. activity change, % (test concentration not listed). actives 0.49% (n = 340,000); in the data active = activity change below about -65%; inconclusive = mostly about -30% to -63%; also: % is scaled to controls: 0 for no effect and ±100 for the full control effect
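Steps: dispense buffer (Tris pH 8.0, NaCl 300 mM, TCEP 1 mM, BSA, Tween 20); add 5X protein mix (GST-E1A, His-CtBP, 125 nM each); pin 23 nL compound; 2 h at 37 °C, dark; add 5X beads (50 ug/mL); 1 h; read.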
G9a inh = inhibitors of human histone lysine methyltransferase G9a; G9a H3K9 monomethylation, AlphaScreen, 2 h; Potency, µM (doses to about 102 µM), for inactives: at the highest dose activity, negative = inhibition, hits mostly inhibitors; actives 8.8% (n = 350,000); also: potency is read from the fitted curve at half-maximal effect; % is scaled to controls: 0 for no effect and ±100 for the full control effect; nearly all actives have a fitted effect of over 75% in size
Target sequence (Q96KQ7 913-1193 limits assumed): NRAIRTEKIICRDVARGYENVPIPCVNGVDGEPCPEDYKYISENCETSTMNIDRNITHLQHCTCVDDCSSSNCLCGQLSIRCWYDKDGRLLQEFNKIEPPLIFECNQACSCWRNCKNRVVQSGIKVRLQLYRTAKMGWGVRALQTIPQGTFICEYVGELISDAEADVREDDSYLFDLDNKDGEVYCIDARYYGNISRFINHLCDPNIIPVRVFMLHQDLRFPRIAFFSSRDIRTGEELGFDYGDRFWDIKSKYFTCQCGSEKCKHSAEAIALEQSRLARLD
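Enzyme 20 nM + cpd, 15 min RT; add b-H3K9 pep 500 nM / SAM 20 uM; 2 h RT; anti-H3K9me1 Ab 0.5 ug/mL + SA donor / anti-rabbit acceptor beads 20 ug/mL each, 10 min; AlphaScreen read.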
Six1-Eya2 inh = blocks human Six1 binding to Eya2; AlphaScreen GST-Six1/His-Eya2 binding, biochemical; stronger effect = lower value; activity change, % (test concentration not listed); actives 0.56% (n = 360,000); AID 651725; in the data active = activity change below about -65%; inconclusive = mostly about -30% to -63%; also: % is scaled to controls: 0 for no effect and ±100 for the full control effect
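Six1/Eya2 binding was read as AlphaScreen signal after compounds were pinned into GST-Six1 plus His-tagged Eya2 (5X stock 250/500 nM) in pH 8.0 Tris/NaCl/TCEP buffer, beads added, then incubated 1 h, 37 C, dark.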
HP1b chromo inh = inhibitors of HP1-beta chromodomain binding to methylated histone tails. AlphaScreen HP1-beta / biotin-H3K9me3 peptide binding. Potency, µM (highest dose often 114 µM), without a hit: at the highest dose activity change, negative = inhibition, most hits filed as inhibitors. actives 0.56% (n = 390,000); also: potency is read from the fitted curve at half-maximal effect; nearly all actives have a fitted effect of over 70% in size
Target sequence (P83916 whole entry, looked up): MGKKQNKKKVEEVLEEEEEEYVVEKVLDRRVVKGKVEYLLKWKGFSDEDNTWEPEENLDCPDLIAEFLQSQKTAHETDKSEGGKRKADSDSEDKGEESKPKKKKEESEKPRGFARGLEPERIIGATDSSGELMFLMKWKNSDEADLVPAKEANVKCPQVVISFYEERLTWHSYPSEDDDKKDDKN
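HP1-beta protein (50 nM final) preincubated 30 min at room temperature with biotinylated H3(1-18)K9me3 peptide (50 nM) in PBS pH 7.4, 0.01% Tween-20, then compound added for 30 min. AlphaScreen streptavidin donor/nickel chelate acceptor beads (10 ug/mL final), 30 min dark, luminescence read.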
JMJD2A Tudor = JMJD2A Tudor domain (human) inhibition | O75164 | AlphaScreen JMJD2A-Tudor / H3K4me3 peptide binding | Potency, µM (titrated, usually from 114 µM), for the others: at the top dose activity change, negative = inhibition, actives largely listed as inhibitors | actives 4.4% (n = 390,000) | AID 504339; also: potency is read from the fitted curve at half-maximal effect; % is scaled to controls: 0 for no effect and ±100 for the full control effect; nearly all actives have a fitted effect of over 50% in size
BAZ2B block = blocks human BAZ2B; Q9UIF8; AlphaScreen BAZ2B-H3K14Ac peptide displacement; Potency, µM (series often up to 114 µM), for inactives: top-dose activity change, negative = inhibition, most hits filed as inhibitors; actives 4.4% (n = 360,000); AID 504333; also: potency is read from the fitted curve at half-maximal effect; % is scaled to controls: 0 for no effect and ±100 for the full control effect; nearly all actives have a fitted effect of over 60% in size
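AlphaScreen displacement of biotin-H3(5-23)K14Ac peptide (50 nM final) from BAZ2B (50 nM final) in PBS pH 7.4, 0.01% Tween-20; complex preformed 30 min RT, then compounds (top 110 uM) 30 min RT, beads 20 min dark.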
The depositor's hits bear a star; ? = inconclusive; · = no result given; [ ] = dose if it differs, or a comment. The list is not random: actives were taken first. Their share in the collection is about 10%. Unless noted, calls follow the shape of the dose curve; as a rule, active = well fitted inhibition curve with a large enough effect; inconclusive = small, poorly fitted or top-dose-only effect; inactive = no such curve, though single readings can be large or run the other way.

SMILES | CtBP-E1A blk | G9a inh | Six1-Eya2 inh | HP1b chromo inh | JMJD2A Tudor | BAZ2B block
CCOc1cc(/C=C2\SC(=S)N(NS(=O)(=O)c3ccc(C)cc3)C2=O)ccc1O | · | · | -8.8 | -14.3% | ? | ·
CCOC(=O)c1c(NC(=O)CCC(=O)O)sc2c1CCCCC2 | 10.0 | 7.94µM* | 7.2 | ? | ? | -4.7%
Cc1cc(C)cc(C(=O)N2CC(=O)Nc3ccccc32)c1 | 0.2 | -1.0%[59 µM] | 0.4 | 26.5% | -8.2% | ?
O=C(Cn1nc(C(F)(F)F)c2c1CCCC2)Nc1cccc(Cl)c1 | · | 0.9%[59 µM] | · | 34.7% | -2.6% | 7.1%
Nc1nc(=S)c2n[nH]nc2[nH]1 | · | · | · | 45.9% | 17.8µM* | ·
Cc1cc(C)n(C(=O)C23CC4CC(CC(C4)C2)C3)n1 | · | 20.1%[12.7 µM] | · | · | · | 9.0%
COCC(=O)N1CCC(Oc2ccc(C(=O)N3CCSCC3)cc2)CC1 | -2.7 | 23.6% | 0.8 | 20.5% | -8.9% | -7.7%
COC(=O)c1ccc(OCC2c3cc(OC)c(OC)cc3CCN2C(=O)c2ccco2)cc1 (centres undefined) | -28.9 | 50.1µM* | ? | -15.0% | ? | ?
Cc1cccc(C)c1NC(=O)COC(=O)C1CC1 | 0.7 | 6.9%[12.7 µM] | 3.1 | 37.9% | -7.8% | 1.1%
COC(C(=O)Nc1ccc(NC(=O)C(OC)c2ccccc2)cc1)c1ccccc1 (centres undefined) | 0.0 | 50.1µM* | 27.1 | 53.5% | 2.8% | -10.1%
O=C(COC(=O)c1ccccn1)Nc1cccnc1Cl | -5.2 | 28.2µM* | -8.1 | -0.9% | ? | 79.4µM*
Cn1cc(C(c2ccccc2OCC(=O)O)c2cn(C)c3ccccc23)c2ccccc21 | -13.5 | -14.1% | ? | ? | 14.1µM* | 50.1µM*
CC1(C(=O)NS(=O)(=O)c2ccc(Br)cc2)CCN1C(=O)CCc1cccs1 (centres undefined) | 5.3 | · | 1.2 | · | · | ·
CCC(N)(C(=O)O)c1ccc(C(=O)O)cc1 (centres undefined) | · | 20.6%[59 µM] | · | · | · | ·
CCNc1nc(NCC)nc(N/N=C/c2ccc([N+](=O)[O-])o2)n1 | -85.4* | 1.78µM* | -83.5* | 11.2% | -27.1% | ?
Oc1ccc(N=Nc2n[nH]c(-c3ccc(Cl)cc3)n2)cc1 | -16.4 | -5.6%[59 µM] | -14.5 | ? | ? | ?
O=C(COC(=O)/C=C/c1ccc(Br)o1)Nc1ccc2[nH]c(=O)[nH]c2c1 | · | 35.5µM* | · | · | · | ?
CCOC(=O)c1c(NC(=O)COc2ccc(Br)cc2)sc(C(C)=O)c1C | · | 14.1µM* | · | -7.1% | -10.7% | -1.8%
O=C(CSc1nc2ccccc2[nH]1)Nc1ccccc1N1CCOCC1 | -6.6 | -5.7%[59 µM] | -6.2 | 41.3% | -16.7% | 0.5%
O=C(CN1CCN(c2ccccc2F)CC1)c1ccc(O)cc1O | · | -28.2% | 3.3 | 12.4%[57 µM] | -23.4% | -29.2%
COc1ccc(N(Cc2nnc3n2CCCCC3)C(=O)Nc2cccc(C)c2)cc1Cl | · | 10.6%[59 µM] | · | 23.8%[57 µM] | -7.5% | -1.1%
Cc1cc(C)cc(NC(=O)CN2CCc3ccccc3C2)c1 | 9.2 | 26.9%[0.501 µM] | 10.4 | -44.5% | 39.8µM* | 31.6µM*
CC1CCN(CCCCOc2cccc(C(C)C)c2)CC1 | -2.8 | 39.8µM* | -3.4 | -28.6% | 56.2µM* | ?
Cc1cc(NC(=O)CS(=O)(=O)c2cn(Cc3cccc(C(F)(F)F)c3)c3ccccc23)no1 | -3.6 | · | -1.7 | · | · | ·
Cc1cccc(-c2nc(CN3CCCC(C(=O)NCc4ccc(Cl)cc4)C3)c(C)o2)c1 (centres undefined) | · | -50.5%[59 µM] | · | -2.8% | ? | ?
SMILES | CtBP-E1A blk | G9a inh | Six1-Eya2 inh | HP1b chromo inh | JMJD2A Tudor | BAZ2B block
COc1ccccc1CNC(=O)COC(=O)c1cccc(S(=O)(=O)N2CCOCC2)c1 | 1.8 | 12.6µM* | 3.5 | 13.2% | -3.4% | -1.3%
Cc1ccc(NC(=S)N/N=C2\CC(C)(C)Oc3ccc(O)cc32)cc1 | · | 19.6%[59 µM] | -15.2 | 0.7% | -32.0% | 0.1%
Cc1ccc(-c2c(C)cc3oc(=O)cc(-c4ccccc4)c3c2C)cc1 | 3.4 | 35.8% | -0.2 | 22.3% | -16.4% | ·
O=C(CN1CC(=O)Oc2ccccc21)NCc1ccco1 | ? | ? | -71.8* | 6.5% | -28.1%[11.4 µM] | 44.7µM*
Cc1ccc(C(C)C)cc1NC(=O)Nc1ccc([N+](=O)[O-])cc1 | · | 7.7%[12.7 µM] | -17.1 | -4.4% | ? | -36.6%
O=c1c2ccccc2sn1-c1ccc(Cl)c(S(=O)(=O)N2CCOCC2)c1 | · | · | · | ? | 14.1µM* | ·
COc1cccc(C2=NOC(C(=O)Nc3ccc4c(c3)OCO4)C2)c1 (centres undefined) | -5.7 | ? | -7.2 | 30.7% | -13.1% | -34.8%
CC(=O)c1ccccc1OCCOCCOCCOc1ccccc1C(C)=O | -1.6 | · | -13.7 | 21.1% | -0.8% | -14.0%
COc1ccc(/C=N/N2CCOCC2)cc1O | -7.3 | -17.4%[59 µM] | -3.0 | 33.9% | -0.3% | -0.1%
CC(=O)c1sc(NC(=O)CCCOc2ccc(Cl)cc2)nc1C | -7.9 | ? | 15.3 | 28.0% | -19.0% | 79.4µM*
Cn1ccc2cc(S(=O)(=O)N3CCCN(C(=O)Nc4ccc(Br)cc4)CC3)ccc21 | · | 3.4%[59 µM] | · | 13.3%[57 µM] | -18.8% | -21.2%
CCC(CC)C(=O)Nc1nnc2n1CCS2 | · | ? | · | 14.4%[57 µM] | -10.3% | -30.1%
COc1ccc(Cn2c(=O)[nH]c3cc(C(=O)NCCCN4CCCC4=O)ccc3c2=O)cc1 | -0.8 | 8.4%[2.33 µM] | -3.8 | 42.6% | 5.1% | ?
O=C(CCN1CCOCC1)NNC(=S)NC(=O)c1ccccc1 | -12.0 | 11.2µM* | -3.1 | 28.1% | 17.8µM* | ·
O=C(O)c1ccc2c(c1)OCCOCCOCCOCCOCCO2 | 8.6 | -46.8% | 17.9 | 32.2% | 2.7% | -17.9%
O=c1[nH]c2ccc(NS(=O)(=O)c3ccc4ccccc4c3)cc2[nH]1 | 0.2 | 50.1µM* | -2.9 | 34.5% | 7.7% | -15.4%
CCC(O)CNc1nc(-n2nc(C)cc2C)nc2sc3c(c12)CCCC3 (centres undefined) | · | 3.2%[59 µM] | · | · | · | -2.2%
CN1CCN(NS(=O)(=O)c2ccc(Cl)cc2)CC1 | 6.6 | 1.12µM* | 5.6 | 15.0% | -10.9% | 1.2%
O=C(NNc1ccccc1)/C(=C\c1cccnc1)NC(=O)c1ccccc1 | · | 3.98µM* | 3.8 | 57.8% | -8.6% | -13.1%
Cc1cccc(C(=O)Nc2ccc3nc(SCC(=O)N4CCc5ccccc54)sc3c2)c1 | · | 5.3%[59 µM] | · | 66.6% | -18.2% | 6.1%

Screening results as filed in PubChem BioAssay.
